Here are results for 9 targets from the supplement of paper PMC10849652.

What all share (assay): log2 fold change, soluble protein after heating vs DMSO (PISA); higher = thermal stabilisation; K562 lysate, 10 uM; active = over 0.2 and 3.5 SD of the protein, either way, in both replicates (recomputed)
Compound in assay [1]: NCC(=O)Nc1ccc(-n2nc(C(F)(F)F)cc2-c2ccc3c(ccc4ccccc43)c2)cc1
The gist of the method: (§1)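 Following dounce homogenisation of K562 pellets in PBS pH 7.4 with 1 mM MgCl2, crude extract at 1 mg/mL protein was incubated for 30 min with 10 μM compound. Aliquots were then heated for 3 min over 48°C-58°C and pooled, NP-40 was added to 0.5% at 4°C, and soluble protein was recovered as the supernatant at 21,000xg for 90 min. Channel-sum-equalised TMTpro 16plex LC-MS/MS quantified this protein. Each value, from duplicates, is a log-two fold change in thermal stability relative to solvent controls.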

Compound in a further assay: O=C(CCCCCCC(=O)Nc1ccccc1)NO [vorinostat]
The gist of the method:
as §1

Compound in the next assay: O=C(O)c1ccc2c(c1)nc(Nc1cccc(Cl)c1)c1ccncc12 [silmitasertib]
The method in brief: as §1

Compound in assay [2]: O=C1NC(=O)C(c2cnc3ccccn23)=C1c1cn2c3c(cc(F)cc13)CN(C(=O)N1CCCCC1)CC2
The gist of the method: as §1

Compound in the next assay: c1cn2cc(-c3ccc4cn[nH]c4c3)nc(Nc3ccc(N4CCOCC4)cc3)c2n1 [entospletinib]
The method in brief: as §1

Of roughly 8,800 targets only a part is listed; those with a hit were picked by preference. About 0.5% of all pairs of compound and target were hits. A number with no mark means an inactive call.

Chain of UniProt Q6NXT4 (Q6NXT4 whole entry, looked up): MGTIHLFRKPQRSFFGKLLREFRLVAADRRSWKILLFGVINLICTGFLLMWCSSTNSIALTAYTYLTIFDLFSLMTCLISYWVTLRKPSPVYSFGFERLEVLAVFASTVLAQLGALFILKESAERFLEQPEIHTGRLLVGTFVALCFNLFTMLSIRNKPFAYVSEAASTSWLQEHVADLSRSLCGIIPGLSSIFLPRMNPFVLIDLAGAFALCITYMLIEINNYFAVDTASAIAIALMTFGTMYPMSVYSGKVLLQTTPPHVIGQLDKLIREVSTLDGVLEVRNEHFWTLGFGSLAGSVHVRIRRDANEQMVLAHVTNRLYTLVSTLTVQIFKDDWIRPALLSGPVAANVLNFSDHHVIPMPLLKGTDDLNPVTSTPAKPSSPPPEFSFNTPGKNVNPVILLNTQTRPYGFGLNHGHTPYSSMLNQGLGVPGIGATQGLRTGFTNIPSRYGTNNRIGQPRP
Chain of UniProt Q9H4L7 (Q9H4L7 whole entry, looked up): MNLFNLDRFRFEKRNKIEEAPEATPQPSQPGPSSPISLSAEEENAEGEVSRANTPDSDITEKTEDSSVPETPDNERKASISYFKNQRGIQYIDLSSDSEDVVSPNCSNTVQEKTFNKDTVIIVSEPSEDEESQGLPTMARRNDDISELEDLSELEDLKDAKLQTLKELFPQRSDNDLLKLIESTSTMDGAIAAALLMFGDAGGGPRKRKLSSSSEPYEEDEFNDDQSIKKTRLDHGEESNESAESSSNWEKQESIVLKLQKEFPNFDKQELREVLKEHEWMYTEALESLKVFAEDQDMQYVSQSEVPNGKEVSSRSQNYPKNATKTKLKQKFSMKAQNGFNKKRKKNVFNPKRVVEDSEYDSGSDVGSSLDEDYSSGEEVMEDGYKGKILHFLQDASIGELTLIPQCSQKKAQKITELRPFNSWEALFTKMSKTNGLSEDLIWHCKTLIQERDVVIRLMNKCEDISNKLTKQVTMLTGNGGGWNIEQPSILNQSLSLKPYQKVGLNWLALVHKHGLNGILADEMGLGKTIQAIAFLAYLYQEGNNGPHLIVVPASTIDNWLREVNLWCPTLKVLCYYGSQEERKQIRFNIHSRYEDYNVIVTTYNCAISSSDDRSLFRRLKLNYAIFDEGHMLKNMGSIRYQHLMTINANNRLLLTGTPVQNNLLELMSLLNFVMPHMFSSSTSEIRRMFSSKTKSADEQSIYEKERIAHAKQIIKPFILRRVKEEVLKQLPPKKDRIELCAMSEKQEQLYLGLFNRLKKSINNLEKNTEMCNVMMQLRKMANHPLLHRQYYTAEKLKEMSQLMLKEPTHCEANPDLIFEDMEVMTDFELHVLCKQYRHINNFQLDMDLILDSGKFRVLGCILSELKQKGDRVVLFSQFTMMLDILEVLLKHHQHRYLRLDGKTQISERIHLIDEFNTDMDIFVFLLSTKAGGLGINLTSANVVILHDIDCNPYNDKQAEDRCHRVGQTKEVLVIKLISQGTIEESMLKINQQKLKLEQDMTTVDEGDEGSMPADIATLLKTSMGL
Chain of UniProt Q86US8 (Q86US8 whole entry, looked up): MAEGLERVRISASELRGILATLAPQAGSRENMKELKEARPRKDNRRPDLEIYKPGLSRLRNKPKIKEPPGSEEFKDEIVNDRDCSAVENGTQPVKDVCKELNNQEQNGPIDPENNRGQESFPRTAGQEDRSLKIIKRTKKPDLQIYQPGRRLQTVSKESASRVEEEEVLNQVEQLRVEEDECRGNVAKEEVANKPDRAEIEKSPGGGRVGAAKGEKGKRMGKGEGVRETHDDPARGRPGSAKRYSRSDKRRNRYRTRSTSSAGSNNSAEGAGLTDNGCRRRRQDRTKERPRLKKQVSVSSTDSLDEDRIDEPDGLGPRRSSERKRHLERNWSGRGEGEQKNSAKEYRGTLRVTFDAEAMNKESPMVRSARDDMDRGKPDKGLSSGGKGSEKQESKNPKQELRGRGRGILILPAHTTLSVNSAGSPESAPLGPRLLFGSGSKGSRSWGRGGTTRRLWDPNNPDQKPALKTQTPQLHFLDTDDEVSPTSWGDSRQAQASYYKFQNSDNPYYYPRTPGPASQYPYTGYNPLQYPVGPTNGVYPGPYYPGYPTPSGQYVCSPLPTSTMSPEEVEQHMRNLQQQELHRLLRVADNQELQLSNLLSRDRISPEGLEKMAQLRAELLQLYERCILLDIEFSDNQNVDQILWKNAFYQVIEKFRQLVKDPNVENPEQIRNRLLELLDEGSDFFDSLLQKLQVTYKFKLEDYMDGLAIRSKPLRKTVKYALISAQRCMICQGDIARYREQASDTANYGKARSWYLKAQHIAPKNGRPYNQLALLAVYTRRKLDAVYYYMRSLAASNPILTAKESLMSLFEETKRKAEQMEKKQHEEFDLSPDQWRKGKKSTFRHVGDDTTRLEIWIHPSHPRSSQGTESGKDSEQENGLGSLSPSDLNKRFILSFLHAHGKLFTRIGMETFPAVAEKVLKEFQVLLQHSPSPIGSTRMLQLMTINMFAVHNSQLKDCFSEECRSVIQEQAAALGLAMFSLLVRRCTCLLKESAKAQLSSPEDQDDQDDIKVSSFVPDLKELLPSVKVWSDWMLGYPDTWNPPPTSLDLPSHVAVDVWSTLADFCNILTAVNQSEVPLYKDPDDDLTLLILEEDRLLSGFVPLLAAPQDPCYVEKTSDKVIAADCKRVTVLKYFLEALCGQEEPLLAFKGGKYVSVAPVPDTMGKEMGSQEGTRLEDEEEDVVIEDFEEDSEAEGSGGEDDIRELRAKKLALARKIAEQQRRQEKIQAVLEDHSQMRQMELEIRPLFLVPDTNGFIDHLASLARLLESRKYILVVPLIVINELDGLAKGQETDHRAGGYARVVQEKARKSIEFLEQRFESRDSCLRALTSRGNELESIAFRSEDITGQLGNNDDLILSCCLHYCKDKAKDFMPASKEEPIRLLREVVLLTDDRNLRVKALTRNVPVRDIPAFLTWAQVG
Chain of UniProt Q96BI1 (Q96BI1 whole entry, looked up): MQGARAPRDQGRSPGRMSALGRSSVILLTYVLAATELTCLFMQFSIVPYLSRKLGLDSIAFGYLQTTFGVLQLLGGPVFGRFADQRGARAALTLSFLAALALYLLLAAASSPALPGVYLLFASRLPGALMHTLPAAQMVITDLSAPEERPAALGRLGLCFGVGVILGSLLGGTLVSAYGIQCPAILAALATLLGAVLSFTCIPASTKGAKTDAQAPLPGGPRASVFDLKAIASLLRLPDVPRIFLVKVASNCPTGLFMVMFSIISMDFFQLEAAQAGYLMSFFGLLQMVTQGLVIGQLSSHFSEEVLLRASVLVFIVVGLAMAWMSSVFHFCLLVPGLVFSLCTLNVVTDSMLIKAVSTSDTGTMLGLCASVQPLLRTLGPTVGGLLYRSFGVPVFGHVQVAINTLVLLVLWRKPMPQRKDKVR
Chain of UniProt Q7L8J4 (Q7L8J4 whole entry, looked up): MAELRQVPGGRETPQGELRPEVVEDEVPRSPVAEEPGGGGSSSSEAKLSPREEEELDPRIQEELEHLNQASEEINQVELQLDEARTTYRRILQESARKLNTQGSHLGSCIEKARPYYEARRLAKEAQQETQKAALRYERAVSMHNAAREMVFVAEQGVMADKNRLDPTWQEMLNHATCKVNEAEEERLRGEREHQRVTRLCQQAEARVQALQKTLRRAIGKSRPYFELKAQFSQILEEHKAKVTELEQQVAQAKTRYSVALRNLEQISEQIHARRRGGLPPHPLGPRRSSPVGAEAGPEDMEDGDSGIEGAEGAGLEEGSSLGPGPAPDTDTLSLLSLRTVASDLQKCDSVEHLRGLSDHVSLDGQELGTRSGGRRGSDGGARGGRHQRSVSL
Chain of UniProt Q9Y3B4 (Q9Y3B4 whole entry, looked up): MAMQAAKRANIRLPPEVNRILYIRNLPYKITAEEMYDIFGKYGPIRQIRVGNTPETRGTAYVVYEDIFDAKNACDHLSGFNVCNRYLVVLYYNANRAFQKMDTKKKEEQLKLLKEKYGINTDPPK
Chain of UniProt P31947 (P31947 whole entry, looked up): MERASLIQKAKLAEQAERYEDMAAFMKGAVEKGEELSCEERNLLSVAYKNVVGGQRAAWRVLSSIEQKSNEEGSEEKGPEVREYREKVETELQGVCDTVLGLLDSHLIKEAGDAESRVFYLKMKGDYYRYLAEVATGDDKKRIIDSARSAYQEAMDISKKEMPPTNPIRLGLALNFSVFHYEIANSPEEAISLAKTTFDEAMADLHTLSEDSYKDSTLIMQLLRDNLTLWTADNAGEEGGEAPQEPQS

SMC1B isoform 3 (UniProt Q8NDV3): the log2 fold change in assay [1] is -0.063; with vorinostat, 0.068; in the assay with silmitasertib it was -0.011; in assay [2] it was 0.026; with entospletinib, 0.004.

Regarding STK39 (UniProt Q9UEW8), the log2 fold change is -0.01 in assay [1]; -0.633 (active) with vorinostat; 0.028 with silmitasertib; -0.006 in assay [2]; -0.026 with entospletinib.

With SH3BP5L (UniProt Q7L8J4), the log2 fold change is -0.003 in assay [1]; -0.025 in the assay with vorinostat; -0.068 in the assay with silmitasertib; 0.051 in assay [2]; 0.009 in the assay with entospletinib.

For the target SMG6 (UniProt Q86US8), the log2 fold change in assay [1] is 0.119; with vorinostat, -0.3 (active); with silmitasertib it was 0.015; in assay [2] it was -0.012; in the assay with entospletinib, 0.024.

In the case of SLC30A6 isoform 2 (UniProt Q6NXT4), the log2 fold change in assay [1] is 0.014; in the assay with vorinostat, 0.11; in the assay with silmitasertib it was 0.01; in assay [2] it was 0.001; with entospletinib, 0.064.

As to SF3B6 (UniProt Q9Y3B4), the log2 fold change in assay [1] was 0.018; with vorinostat, -0.273 (active); in the assay with silmitasertib it was 0.026; in assay [2], 0.007; in the assay with entospletinib, -0.015.

As for SFN (UniProt P31947), the log2 fold change in assay [1] was -0.001; with vorinostat, 0.107; in the assay with silmitasertib, -0.032; in assay [2] it was -0.026; with entospletinib, 0.045.

Regarding SMARCAD1 isoform 2 (UniProt Q9H4L7), the log2 fold change is -0.005 in assay [1]; -0.27 (active) in the assay with vorinostat; 0.012 with silmitasertib; 0.014 in assay [2]; 0.013 in the assay with entospletinib.

For the target SLC22A18 (UniProt Q96BI1), the log2 fold change in assay [1] is -0.136; with vorinostat it was -0.044; with silmitasertib, 0.006; in assay [2], 0.004; in the assay with entospletinib, 0.013.
